Assay outcomes: PubChem, several laboratories
BioA inh: inhibitors of Mycobacterium tuberculosis BioA enzyme; purified M. tuberculosis BioA enzyme, plate reader; inhibition, % at 9.99 µM; 360,000 compounds, 0.096% hits; AID 602481; in the data active means inhibition above about 40%
TcdB GH inh: inhibitors of Clostridioides difficile toxin B glycohydrolase | inhibition, % at 9.99 µM | TcdB glycohydrolase enzymatic assay, plate reader | P18177 | 350,000 compounds, 0.24% hits; in the data active means inhibition above about 10%
Target sequence (P18177 whole entry, looked up): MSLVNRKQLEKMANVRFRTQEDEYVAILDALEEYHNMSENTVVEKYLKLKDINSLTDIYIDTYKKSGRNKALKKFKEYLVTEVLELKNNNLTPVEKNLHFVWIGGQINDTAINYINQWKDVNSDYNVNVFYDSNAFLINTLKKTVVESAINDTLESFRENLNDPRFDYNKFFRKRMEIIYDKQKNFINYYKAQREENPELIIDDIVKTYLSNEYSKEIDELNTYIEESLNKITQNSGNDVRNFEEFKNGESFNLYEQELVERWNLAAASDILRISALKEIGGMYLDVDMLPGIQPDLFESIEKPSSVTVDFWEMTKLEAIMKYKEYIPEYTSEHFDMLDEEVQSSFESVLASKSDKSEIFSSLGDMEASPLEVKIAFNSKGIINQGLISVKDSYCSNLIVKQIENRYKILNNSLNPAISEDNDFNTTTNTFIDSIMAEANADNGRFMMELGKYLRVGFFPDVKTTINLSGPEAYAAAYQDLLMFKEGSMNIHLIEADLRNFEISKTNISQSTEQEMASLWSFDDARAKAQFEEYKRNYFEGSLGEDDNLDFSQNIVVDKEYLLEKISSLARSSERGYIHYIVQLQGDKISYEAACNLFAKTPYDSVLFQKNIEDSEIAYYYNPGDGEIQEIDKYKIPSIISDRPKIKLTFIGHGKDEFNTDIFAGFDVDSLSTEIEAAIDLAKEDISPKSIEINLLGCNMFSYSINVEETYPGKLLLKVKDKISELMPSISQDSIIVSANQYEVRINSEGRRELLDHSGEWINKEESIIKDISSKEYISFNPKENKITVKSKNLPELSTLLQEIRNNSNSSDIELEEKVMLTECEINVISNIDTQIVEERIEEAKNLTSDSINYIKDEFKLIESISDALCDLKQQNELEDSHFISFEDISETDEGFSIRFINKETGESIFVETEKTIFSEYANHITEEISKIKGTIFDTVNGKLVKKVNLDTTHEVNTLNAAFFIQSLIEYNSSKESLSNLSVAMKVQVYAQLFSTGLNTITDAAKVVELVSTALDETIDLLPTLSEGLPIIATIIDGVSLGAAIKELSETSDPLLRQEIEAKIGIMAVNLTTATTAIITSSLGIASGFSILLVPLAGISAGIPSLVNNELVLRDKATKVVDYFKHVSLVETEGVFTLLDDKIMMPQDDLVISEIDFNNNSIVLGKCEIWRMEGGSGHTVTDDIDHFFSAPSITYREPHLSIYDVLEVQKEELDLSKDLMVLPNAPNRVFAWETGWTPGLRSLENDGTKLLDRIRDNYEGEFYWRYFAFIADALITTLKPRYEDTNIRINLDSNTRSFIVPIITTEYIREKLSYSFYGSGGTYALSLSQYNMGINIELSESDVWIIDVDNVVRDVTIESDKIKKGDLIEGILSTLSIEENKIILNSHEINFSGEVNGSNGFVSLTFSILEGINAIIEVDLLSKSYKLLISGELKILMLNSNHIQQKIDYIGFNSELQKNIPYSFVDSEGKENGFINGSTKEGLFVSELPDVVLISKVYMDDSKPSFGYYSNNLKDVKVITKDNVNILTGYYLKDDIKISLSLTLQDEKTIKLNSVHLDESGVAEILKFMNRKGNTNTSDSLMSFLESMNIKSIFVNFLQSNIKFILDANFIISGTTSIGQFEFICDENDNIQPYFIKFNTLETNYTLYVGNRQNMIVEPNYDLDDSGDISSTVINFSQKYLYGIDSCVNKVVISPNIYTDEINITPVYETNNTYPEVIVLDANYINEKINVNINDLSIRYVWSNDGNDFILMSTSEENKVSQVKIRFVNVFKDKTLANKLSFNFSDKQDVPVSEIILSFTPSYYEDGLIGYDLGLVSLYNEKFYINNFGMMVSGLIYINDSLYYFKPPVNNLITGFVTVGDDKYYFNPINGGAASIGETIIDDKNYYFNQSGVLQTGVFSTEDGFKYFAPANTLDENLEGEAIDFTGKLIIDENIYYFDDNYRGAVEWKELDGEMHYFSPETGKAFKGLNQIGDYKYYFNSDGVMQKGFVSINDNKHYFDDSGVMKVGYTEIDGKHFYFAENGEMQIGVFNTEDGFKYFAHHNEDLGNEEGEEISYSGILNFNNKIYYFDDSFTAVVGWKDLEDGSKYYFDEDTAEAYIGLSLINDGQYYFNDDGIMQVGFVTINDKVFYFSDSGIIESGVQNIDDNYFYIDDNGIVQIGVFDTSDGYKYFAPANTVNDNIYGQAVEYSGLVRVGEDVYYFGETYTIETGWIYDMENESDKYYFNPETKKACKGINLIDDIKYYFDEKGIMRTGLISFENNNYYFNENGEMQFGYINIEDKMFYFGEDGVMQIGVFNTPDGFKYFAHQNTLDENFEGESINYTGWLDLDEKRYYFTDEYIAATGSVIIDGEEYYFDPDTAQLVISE
Y pestis TopoI: blocks Yersinia pestis topoisomerase I activity; Y. pestis Topo-I cleavage product accumulation, plate reader; activity, % at 10 µM; 360,000 compounds, 0.064% hits; in the data active means activity above about 50%, passing the limit was not always enough
FadD28 FP inh: blocks FadD28 binding to the bisubstrate probe | fluorescence polarization | inhibition, % at 12.5 µM | 360,000 compounds, 0.22% hits; in the data active means inhibition above about 8.5%, passing the limit was not always enough
DUSP3 inh: inhibitors of human VHR1 phosphatase (DUSP3). inhibition, % at 13.3 µM. recombinant VHR phosphatase, pNPP absorbance. P51452. 290,000 compounds, 0.52% hits; in the data active means inhibition above about 50%
MazF activator: increases E. coli MazEF RNase cleavage of RNA. AID 504720. activation, % at 20 µM. FAM/BHQ RNA-DNA oligo cleavage fluorescence, 5 h. 350,000 compounds, 0.32% hits; in the data active means activation above about 50%
Active calls of the source: *; . = not tested or not shown. An excerpt weighted towards active compounds, which were near 1% of everything screened.

SMILES	BioA inh	TcdB GH inh	Y pestis TopoI	FadD28 FP inh	DUSP3 inh	MazF activator
O=C(C[C@@H]1C[C@@H]2c3cc(NC(=O)c4cccnc4)ccc3O[C@@H]2[C@H](CO)O1)NCc1ccncc1	31.6	-0.2	.	.	.	.
COc1cccc2c1C(=O)c1c(O)c3c(c(O)c1C2=O)C[C@@](O)(C(=O)CO)C[C@@H]3OC1CC(N)C(O)C(C)O1 (stereo not given in full)	.	-15.2	-41.3	52.8*	.	-316.0
COc1ncccc1-c1cnc2cccnn12	0.2	0.8	6.2	-2.2	.	.
COCCNC(=O)C[C@H]1CC[C@@H]2[C@H](COC[C@H](O)CN2C(=O)Nc2ccccc2OC)O1	0.7	-3.1	.	.	.	.
Cc1ccc(NC(=O)COC(=O)CCC2CCCC2)c(Br)c1	.	-3.1	70.0*	0.8	.	-2.6
O=C(NCC(c1cccs1)N1CCOCC1)c1ccccc1NS(=O)(=O)c1ccc(Cl)c([N+](=O)[O-])c1 (stereo not given)	.	0.8	-1.3	-0.3	30.5	3.2
CN(C)CC#Cc1ccc([C@@H]2[C@H](CO)N3CCCCN(CC4CC4)C[C@@H]23)cc1	-2.4	-0.3	.	.	.	.
O=C(Cn1nc(-c2ccccc2)c2ccccc2c1=O)Nc1ccc(F)cc1	-0.5	-0.5	4.8	-1.5	12.8	-4.3
CN1C(=O)/C(=C/c2ccc(OCc3cccc(F)c3)cc2)NC1=S	-0.6	-0.2	1.2	-1.0	0.1	2.7
COC(=O)c1cc(CNC(=O)c2ccc(S(=O)(=O)N(C)c3ccccc3)cc2)ccc1OC	-4.4	1.0	10.3	-2.0	.	4.2
CC(OC(=O)c1c2c(nc3ccccc13)/C(=C\c1ccc3c(c1)OCO3)CCC2)C(=O)Nc1ccc(S(N)(=O)=O)cc1 (stereo not given)	-4.4	.	-4.4	-1.0	5.7	164.8*
O=C(CCS(=O)(=O)c1ccccc1)Nc1ccccn1	-0.7	-0.1	-3.2	-3.1	59.7*	-1.1
COc1ccc(NS(=O)(=O)c2cccc3nsnc23)cc1OC	.	.	-1.6	2.5	51.2*	12.1
C[C@H](CO)N1C[C@H](C)[C@@H](CN(C)C(=O)Cc2ccccc2)OCCCC[C@H](C)Oc2ccc(NC(=O)C3CCCCC3)cc2C1=O	-4.7	.	.	.	.	.
CCCCCCN1C[C@@H](n2cc(-c3ccc(F)cc3)nn2)[C@H](O)C[C@@H]1c1ccc(OC)cc1	-2.1	0.9	64.9*	-1.1	.	7.3
CCS(=O)(=O)N1Cc2ccccc2CC1C(=O)N1CCN(c2ccccc2)CC1 (stereo not given)	0.4	0.7	5.0	0.4	51.5*	-2.4
Cc1cc(OCC(=O)NCc2ccncc2)c2c3c(c(=O)oc2c1)CCC3	-0.9	1.8	1.5	1.2	5.7	21.7
CN1Cc2cc(C(=O)c3cc(Cl)cc(CSc4ncccn4)c3O)cnc2NC1=O	.	.	.	.	56.3*	.
O=C(COC(=O)c1cc(-c2cccc3ccccc23)nc2ccccc12)NC1CCS(=O)(=O)C1 (stereo not given)	.	0.7	-5.0	1.8	5.4	291.9*
CC(C)NC(=O)N1C[C@@H]2[C@H](c3ccccc31)[C@@H](CO)N2C(=O)Nc1ccccc1	4.4	.	.	.	.	.
Cc1cc2c(C(C)C)c(O)c(O)c(C=O)c2c(O)c1-c1c(C)cc2c(C(C)C)c(O)c(O)c(C=O)c2c1O	3.7	-0.7	-27.6	51.0*	16.3	.
COc1cc2[nH]c(=O)n(Cc3ccc(C(=O)NC4CCCC4)cc3)c(=O)c2cc1OC	-1.7	.	4.4	-1.8	19.6	87.5*
CNC(=S)N/N=C(\C)c1ccccc1	.	1.1	0.5	-0.5	22.4	-0.8
COc1cccc2c1C(=O)c1c(O)c3c(c(O)c1C2=O)CC(O)(C(C)=O)CC3OC1CC(N(C)C)C(O)C(C)O1 (stereo not given)	.	-24.3	-37.0	60.2*	.	-776.0
CCNC(=O)C[C@@H]1CC[C@@H]2[C@H](COc3ccc(NC(=O)c4cc(C)on4)cc3C(=O)N2C)O1	1.4	0.1	.	.	.	.
SMILES	BioA inh	TcdB GH inh	Y pestis TopoI	FadD28 FP inh	DUSP3 inh	MazF activator
COc1ccccc1N1CCN(C2CCCN(Cc3ccccc3OCCO)C2)CC1 (stereo not given)	-1.7	0.4	0.3	-1.2	59.1*	11.3
CCN(CC)CCNc1ccc(C)c2sc3ccc(O)cc3c(=O)c12	.	28.6*	-42.0	0.2	.	-26.8
C/C(CC(C)C)=N\NC(=O)Nc1ccccc1	-1.4	-0.9	-5.4	-3.0	50.8*	-2.5
COc1ccc2ccccc2c1/C=N/N1C(=O)CSC1=S	.	1.0	-12.2	-3.5	30.1	-37.9
CCOc1ccccc1NCc1cc(=O)oc2cc(C)c(O)cc12	-1.0	-0.2	-3.7	0.7	55.4*	9.3
Cc1ccccc1OCc1nnc(SCc2cc(=O)[nH]c3ccccc23)o1	-0.7	.	9.7	-2.2	-18.5	64.6*
O=C(C[C@@H]1C=C[C@@H](NS(=O)(=O)c2ccccc2F)[C@@H](CO)O1)NCCCN1CCOCC1	-1.2	-0.2	.	.	.	.
